# Screening results (PubChem)
# AmpC inh no detg: inhibitors of E. coli AmpC beta-lactamase without detergent. Potency, µM (highest dose often 57.1 µM), inactives show at the highest dose activity change, negative = inhibition, usual class: inhibitors. actives 0.52% (n = 330,000). AmpC nitrocefin hydrolysis, absorbance 480 nm, 0.0001% Triton;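 further: plate controls were no compound for no effect and no enzyme for full effect; nearly all actives have a fitted effect of over 20% in size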
# Target sequence (P00811 whole entry, looked up): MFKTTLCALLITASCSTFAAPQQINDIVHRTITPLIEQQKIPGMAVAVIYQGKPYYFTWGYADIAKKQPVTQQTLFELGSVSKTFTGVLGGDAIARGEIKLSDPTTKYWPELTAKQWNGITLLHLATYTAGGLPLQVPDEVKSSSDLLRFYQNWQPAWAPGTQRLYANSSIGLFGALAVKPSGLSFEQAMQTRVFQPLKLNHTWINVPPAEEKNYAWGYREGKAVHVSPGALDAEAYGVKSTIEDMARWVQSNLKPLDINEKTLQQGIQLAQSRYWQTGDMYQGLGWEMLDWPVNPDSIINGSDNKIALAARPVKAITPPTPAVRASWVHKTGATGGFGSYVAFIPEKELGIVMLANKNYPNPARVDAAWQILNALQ
#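 AmpC (5.3 nM in the dispensed reagent) in 20 mM phosphate pH 7.0 with 0.01% (detergent screen) or 0.0001% Triton X-100 was preincubated with compounds for 15 min at room temperature. Nitrocefin was then added from an 800 uM solution, and hydrolysis was followed at 480 nm.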
# FMDV antiviral: blocks foot and mouth disease virus | FMDV antiviral cell-based qHTS | Potency, µM (titrated, usually from 57.9 µM), for the others: at the top dose activity change, negative = inhibition, usual class: inhibitors | actives 1.2% (n = 410,000) | AID 1159524; calls by dose curve; tested in HEK293T cells; further: read-out not given here; nearly all actives have a fitted effect of over 45% in size
# AmpC detergent: inhibitors of E. coli AmpC beta-lactamase with detergent; P00811; AmpC hydrolysis of nitrocefin, absorbance 480 nm, 0.01% Triton; Potency, µM (highest dose often 114 µM), for inactives: at the top dose activity change, negative = inhibition, actives largely listed as inhibitors; actives 0.041% (n = 370,000);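 further: 0% = no-compound wells and -100% = no-enzyme wells; nearly all actives have a fitted effect of over 25% in size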
#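 AmpC (5.3 nM in the dispensed reagent) in 20 mM phosphate pH 7.0 with 0.01% (detergent screen) or 0.0001% Triton X-100 was preincubated with compounds for 15 min at room temperature. Nitrocefin was then added from an 800 uM solution, and hydrolysis was followed at 480 nm.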
# Sm TGR inh: S. mansoni TGR enzyme inhibition; Q962Y6; purified TGR, DTNB reduction, TNB absorbance 405 nm; Potency, µM (series often up to 114 µM), inactives show top-dose activity change, negative = inhibition, actives largely listed as inhibitors; actives 3% (n = 360,000); AID 485364; further: nearly all actives have a fitted effect of over 60% in size
#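 Kinetic colorimetric format: TGR-catalysed, NADPH-driven DTNB reduction monitored via TNB absorbance. Enzyme dispensed at 20 nM; compound exposure 15 min at room temperature before reaction start.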
# AMA1-RON2 inh: AMA1-RON2 (P. falciparum) interaction inhibition; actives 0.2% (n = 360,000); AID 720542; Potency, µM (series often up to 58.2 µM), inactives show at the highest dose activity change, negative = inhibition, hits mostly inhibitors; AlphaScreen AMA1-biotinylated RON2 peptide binding;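 further: 0% = vehicle wells and -100% = peptide control; nearly all actives have a fitted effect of over 45% in size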
#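 AMA1 (3D7) with his tag at 25 nM final met compounds first, then biotinylated RON2 peptide at 25 nM; detection used donor plus acceptor beads, 10 µg/mL apiece, read by AlphaScreen after 30 min at room temperature.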
# * marks the source's active call; other numbers are inactive results; u = inconclusive; x = no result given; [ ] = another dose, or the depositor's remark. Shown are actives, neighbours in structure and some others; about 4.1% of the full set was active somewhere. Unless noted, the call rests on the fitted dose curve; in most records, active means well fitted curve in the direction sought with a large enough effect; inconclusive means small, poorly fitted or top-dose-only effect, or another doubt; inactive means no such curve, though single readings can be large; an effect the other way counts as inactive or inconclusive. Unless noted, on the % scale 0 is the no-effect control and ±100 the full control effect; potency means the concentration at half of the fitted maximal effect.
SMILES,AmpC inh no detg,FMDV antiviral,AmpC detergent,Sm TGR inh,AMA1-RON2 inh
CCOC(=O)c1sc(NS(=O)(=O)c2ccccc2)nc1C,-12%,x,-9%,-28%,-3%
Cc1oc(-c2ccc3c(c2)OCCO3)cc1C(=O)O,-3%,2.2µM*,-13%,u,-1%
COc1ccccc1CNC(=O)C(NS(=O)(=O)c1cccs1)C(C)C (centres undefined),x,-19%,21%,6%,x
CC(=O)N1CCCC1c1nc2ccccc2n1Cc1ccccc1F (centres undefined),x,-8%,26%,-14%,x
COc1ccc(Cl)cc1/C=C1/C(=O)ON=C1C,-15%,32µM*,-5%,u,-19%
COc1ccc(S(=O)(=O)N2CCCC(C(=O)Nc3cccnc3)C2)cc1Cl (centres undefined),-12%,25µM*,-13%,-21%,u
CCCCOC(=O)c1ccc(NC(=O)C2(c3cccs3)CCOCC2)cc1,x,0%,6%,10%,x
CCOC(=O)c1c2c(n(-c3ccc(OC)cc3)c1C)C(=O)C(=O)c1ccccc1-2,x,13µM*,x,x,u
CCOC(=O)Cn1c(=O)n(-c2ccccc2OC)c2nc(-c3ccccc3C)nc(C(N)=O)c21,x,-23%,-4%,-14%,x
N#Cc1nc(-c2ccco2)oc1NCc1ccc(F)cc1,-27%,-8%,u,45%,-9%
COc1cccc(-c2nc(CS(=O)(=O)CC(=O)NCCCOC(C)C)c(C)o2)c1,83%,-4%,u,u,-5%
O=C1NC(c2cccc(Br)c2)=N/C1=C\c1ccco1,u,0%,-11%,79µM*,-9%
COc1ccc(OCC(=O)N/N=C/C(C)=C/c2ccco2)c(Br)c1,-14%,33%,-7%,40µM*,-2%
Nc1nc(N)c(N=Nc2ccc(Cl)cc2)c(=O)[nH]1,-17%,32%,-7%,1%,10%
CC(=O)Oc1cc2c(C(=O)NCCCN3CCOCC3)c(C)oc2c2ccccc12,165%,-22%,-14%,35µM*,2%
O=C(Nc1ccc2oc(-c3cccnc3)nc2c1)c1ccc([N+](=O)[O-])o1,-30%,-27%,-12%,x,7%
CC1(C)CC(=O)C=C(NC2=CC3OC(c4ccccc4)OCC3OC2=O)C1 (centres undefined),-20%,8.9µM*,-13%,20µM*,17%
Cc1ccc(NNS(=O)(=O)c2ccc(C)cc2)cc1,-33%,-6%,-9%,7.9µM*,-16%
COc1ccc([C@]23Cc4cc(C#N)ccc4[C@H](O2)c2c(cc(C)n(Cc4ccccc4)c2=O)O3)cc1,-47%[11.4 µM],x,-14%[22.9 µM],-33%[22.9 µM],x
CCc1cccc(CC)c1NC(=O)COC(=O)c1cccc(S(=O)(=O)N2CCc3ccccc3C2)c1,18µM*,-19%,-1%,0%,4%
COc1ccc(S(=O)(=O)N2CCN(CC(=O)c3ccc(O)c(O)c3)CC2)cc1,-26%,-14%,1%,20µM*,62%
Cc1oc2c(c1C(=O)NCc1cccnc1)C(=O)c1ccccc1C2=O,-14%,3.2µM*,-4%,-20%,-3%
CCc1ccccc1Nc1nc2cc(Cl)c(Cl)cc2nc1-n1nc(C)cc1C,x,-3%,2%,-6%,x
COc1cc([C@@H]2c3cc4c(cc3C(O[C@@H]3O[C@@H]5COC(c6cccs6)O[C@H]5[C@H](O)[C@H]3O)C3COC(=O)[C@@H]32)OCO4)cc(OC)c1O (some centres undefined),x,-20%,x,x,x
COc1ccccc1CNC(=O)CCCn1nc(C)c2sc3ccccc3c2c1=O,x,-2%,-3%,3%,x
SMILES,AmpC inh no detg,FMDV antiviral,AmpC detergent,Sm TGR inh,AMA1-RON2 inh
C/C(=N\Nc1ccc(S(N)(=O)=O)cc1[N+](=O)[O-])c1ccco1,-39%,-3%,u,40µM*,3%
CCCN1CCC(=O)N([C@H](CSc2ccc(OC)cc2)Cc2ccccc2)CC1,174%,-22%,-9%,20µM*,-5%
CCCCN1CC(c2nc3ccccc3n2CCCCOc2c(C)cccc2C)CC1=O (centres undefined),x,u,25%,8%,x
NC(=O)c1ccccc1NC(=O)C1CCCN(c2ncnc3onc(-c4ccc(F)cc4)c23)C1 (centres undefined),x,-10%,2%,-5%,x
Cc1cc(C)n(CCc2nc3c4ccccc4nc(N4CCN(c5ccc(F)cc5)CC4)n3n2)n1,x,-7%,25%,6%,x
O=C(NC(=S)Nc1ccc(Br)c(Cl)c1)C1CC1,-39%,21%,u,0%,30%
COc1cc(/C=N/Nc2ccccc2C(F)(F)F)ccc1O,-51%,43%,0%,40µM*,-6%
Cc1cc(-n2c(C)cc(C(=O)CSc3ncnc4ccccc34)c2C)no1,39%,13µM*,0%,0%,0%
CCC1=C/C(=C/c2sc3ccccc3[n+]2CC)CC(C)(C)C1,23%,u,-9%,1.8µM*,1%
COc1ccccc1S(=O)Cc1ccc(C(=O)NCCc2ccc(Cl)cc2)o1 (centres undefined),44%,u,-11%,40µM*,0%
CCOC(=O)C1=C(O)/C(=C\c2ccc(CNC(=O)C(=O)Nc3ccccc3)o2)N=C1C,10%,18%,11%,8.9µM*,-18%
O=C(Nc1cc2c(cc1C(=O)c1cccc(Br)c1)OCCO2)c1ccccc1F,x,0%,-1%,-5%,x
CCn1c(=O)oc2cc(NC(=O)CCl)ccc21,-21%,22µM*,-3%,40µM*,1%
CCOc1ccccc1NC(=O)Cn1c(=O)n(CCCC(=O)NCCc2ccc(C)cc2)c(=O)c2ccccc21,x,-17%,18%,10%,x
CC(=O)Nc1ccc(CC(=O)Nc2ccc3c(c2)OC2(CCCC2)O3)cc1,x,19%,x,x,-11%
O=C(NCC1CCCO1)C1CCN(S(=O)(=O)c2cccc3cccnc23)CC1 (centres undefined),3.2µM*,-18%,-1%,18%,12%
COCCN1CCN(C(=O)c2cnn(-c3ncc4c(n3)-c3ccc(OC)cc3CC4)c2C2CC2)CC1,x,-22%,x,x,x
CCOC(=S)SCC(=O)Nc1ncc(C)s1,-19%,25µM*,-7%,12%,6%
COc1cc(CCC(=O)NCc2ccc3c(c2)CCN3C(=O)c2ccc(F)cc2)cc(OC)c1OC,x,-6%,8%,5%,x
CCN(Cc1ccccc1)C(=O)Cn1c(=O)n(-c2ccc(Cl)cc2)c(=O)c2c(C)c(C(=O)N(C)C)sc21,x,-10%,10%,0%,x
CCN(CC)S(=O)(=O)c1ccc(NC(=O)c2cc3ccc4cccnc4c3[nH]2)cc1,x,-25%,17%,-1%,x
COc1ccc(CCNS(=O)(=O)c2ccc(F)c(C(=O)Nc3ccc(Cl)cc3)c2)cc1OC,x,u,-4%,0%,x
COc1cc2c(cc1OC)C(c1c[nH]c3ccccc13)NCC2 (centres undefined),x,-25%,x,x,x
CN1C(=O)C(=Cc2ccc(N3CCOCC3)o2)C(=O)N(C)C1=O,-45%,13%,7%,u,-3%
